Screens deposited in PubChem BioAssay by National Center for Advancing Translational Sciences (NCATS).
NS1 inh: blocks influenza NS1 protein function. Potency, µM (top dose mostly 46.1 µM). 0.4% of 270,000 active; calls by dose curve; further: actives are rising curves; nearly all actives have a fitted effect of over 50% in size
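Compounds were scored for reversing the slow growth caused by influenza A NS1 in S. cerevisiae, measured by optical density at 600 nm. Assay medium contained 2% galactose at pH 6.0; NS1-free yeast of the same strain were the positive control.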
Cycloheximide cs: affects cycloheximide protein synthesis inhibition readout, counter-screen; 12% of 300,000 active; cell reporter, cycloheximide protein synthesis inhibition counterscreen; max response, %; AID 2314; in the data active means max response mostly above about 13%, no sharp cut-off; inactive means mostly below about 14%; further: read at 38.3 µM for the half of the compounds with a filed dose
Pf growth 96h: inhibits malaria parasite growth, 96 h; P. falciparum luciferase reporter growth, 96 h; Potency, µM (top dose mostly 28.7 µM), hits mostly inhibitors; 6.9% of 320,000 active; AID 504834
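Luminescence readout: decreased luciferase signal marks inhibited growth of reporter-expressing P. falciparum in infected red cells (2% hematocrit, 0.05% parasitemia final), exposed to compound two generations (96 h, 37 C, 5% CO2).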
Pf growth 48h: inhibits P. falciparum growth in the first generation, 48 h. P. falciparum luciferase growth in erythrocytes, 48 h. Potency, µM (series often up to 28.7 µM), actives largely listed as inhibitors. 5.9% of 310,000 active. AID 504832
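In quantitative HTS format, infected erythrocytes bearing luciferase-reporter parasites were treated for a single generation at 37 C. Luminescence after adding detection reagent served as the growth measure.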
Shiga inhibitor: inhibitors of Shiga toxin in Vero cells; Vero cells, Shiga toxin protein synthesis inhibition reporter; inhibition, % at 38.7 µM; 9.2% of 290,000 active; in the data active means inhibition mostly above about 28%, no sharp cut-off; inactive means mostly below about 43%
A number is an active result; - = inactive; ? = inconclusive; . = no result shown; + = active, no number; ! = not confirmed by another sample; [ ] = remark or other dose. An excerpt weighted towards active compounds, which were near 21% of everything screened. Unless noted, the call rests on the fitted dose curve; in most records, active means well fitted inhibition curve with a large enough effect; inconclusive means small, poorly fitted or top-dose-only effect, or another doubt; inactive means no such curve, though single readings can be large or run the other way.

SMILES | NS1 inh | Cycloheximide cs | Pf growth 96h | Pf growth 48h | Shiga inhibitor
O=C(NCCC1CCCCN1S(=O)(=O)c1ccccc1)C(=O)NCc1ccccc1 (stereo not given) | . | . | 16.5µM | - | .
O=C(O)c1ccccc1-c1c2cc(Br)c(=O)cc-2oc2[c]([Hg])c(O)c(Br)cc12 | . | . | 6.42µM | ? | .
O=C(Cc1cccs1)N1CCN(S(=O)(=O)c2ccc(Br)cc2)CC1 | - | - | - | - | -
CCOC(=O)C1CCN(C(=O)c2ccccc2CCc2ccccc2)CC1 | - | - | - | - | -
O=C(Nc1cccnc1)c1ccc2c(c1)C(=O)N(Cc1cccnc1)C2=O | - | - | 9.3µM | - | -
CNC(=O)N(C1=NCCCCC1)c1ccc(Br)cc1 | - | - | ? | ? | -
CC(=O)c1cccc(NC(=O)CC2CCCC2)c1 | - | - | - | - | -
CN(C)S(=O)(=O)c1cccc(NC(=O)CCc2c[nH]c3ccccc23)c1 | . | - | - | - | -
c1cc2c3c(cccc3c1)C(N1CCCCC1)=N2 | - | - | 12µM | ? | -
Cc1ccnc(NC(=S)NC(=O)c2ccco2)c1 | - | 40 | - | - | 96
CC(C)N1CCC(N2CCN(Cc3ccc(C#CC(C)(C)O)s3)CC2CCO)CC1 (stereo not given) | - | - | ? | - | -
Cc1ccc(C(=O)Nc2ccc3c(c2)CCC3)cc1 | - | - | ? | - | -
Cc1ccccc1NC(=O)NCCc1nc2ccccc2[nH]1 | - | - | - | - | -
O=c1c(-c2cnn(-c3ccccc3)c2)coc2cc(O)ccc12 | - | 47 | - | - | 108
Cc1ccc2[nH]c(-c3cccc(F)c3)cc(=O)c2c1 | - | 15! | 4.1µM | 5.2µM | +!
O=C(CN1CCC(NC(=O)c2ccccc2)CC1)NCc1ccccc1F | - | - | 5.9µM | ? | -
Cc1ccc(NS(=O)(=O)c2ccc3c(c2)CC(=O)N3)cc1F | . | . | - | ? | .
COc1ccc(-c2csc(N(CCCN(C)C)C(=O)c3ccccc3C)n2)cc1 | - | - | - | - | -
CCOC(=O)CN(C(=O)COc1nc(-c2ccccc2)cc(C)c1C#N)c1ccccc1C | - | - | ? | 13.1µM | -
Cc1ccc(N(C(C)C(=O)N2CCOCC2)S(C)(=O)=O)cc1C (stereo not given) | - | - | 9.3µM | ? | -
O=C(NNC(=S)NC(=O)c1ccco1)c1ccc(F)cc1 | - | 10.2 | ? | ? | -
Cc1ccc(/C=N/NC(=O)Cc2c(F)cccc2Cl)s1 | - | 54.4 | - | - | 78.6
Cc1ccc(C(=O)OCC(=O)Nc2ccc3c(c2)OCO3)cc1S(=O)(=O)N1CCOCC1 | - | - | - | - | -
CCN(c1cccc(C)c1)S(=O)(=O)c1ccc2[nH]c(=O)c(=O)[nH]c2c1 | - | - | ? | ? | -
O=C(Nc1cccc(-c2cn3cccnc3n2)c1)c1ccco1 | - | 24 | ? | - | -
SMILES | NS1 inh | Cycloheximide cs | Pf growth 96h | Pf growth 48h | Shiga inhibitor
CSCCC(NC(=O)/C(=C/c1ccco1)NC(=O)c1ccc(Br)o1)C(=O)O (stereo not given) | - | - | - | - | -
CN1CCN(c2ccc([N+](=O)[O-])cc2NC(=O)c2ccccc2Cl)CC1 | - | - | ? | 11.7µM | -
CN1CCC[C@@H]1c1cccnc1.O=C(O)c1ccccc1O.O=C([OH2+])c1ccccc1O.O=C([OH2+])c1ccccc1O.O=C([OH2+])c1ccccc1O.[Mn] | - | . | . | . | .
Cc1cc(C)c2c(=O)[nH]c(SCC(=O)Nc3ccccc3)nc2n1 | - | - | . | . | -
CCn1c(SCC(=O)N2CCN(C)CC2)nc2c1c(=O)n(C)c(=O)n2C | - | - | - | - | -
O=C(/C=C/c1ccc(NC(=O)c2ccccc2-c2ccccc2C(=O)O)cc1)c1ccccc1 | ? | 10.4 | ? | - | 37.4
CNc1cc(C)c(C#N)c2nc3ccccc3n12 | - | - | ? | - | -
CCc1ccc(NC(=O)Nc2ccc3c(c2)CCC3)cc1 | - | 32 | - | - | 62
CCOc1ccc(CC(=O)OCn2nnc3ccccc3c2=O)cc1 | . | - | - | - | -
CC(=O)Nc1cc2nc(C)n(Cc3ccccc3[N+](=O)[O-])c2nc1C | - | - | ? | - | -
O=C(Cc1coc2ccc3ccccc3c12)NC1CCCc2ccccc21 (stereo not given) | - | - | ? | ? | -
CCSc1ncccc1-c1nc2ccccc2[nH]1 | - | 38.4 | ? | ? | 99.3
CCC(CC)NC(=O)CN1CCN(S(=O)(=O)c2cccs2)CC1 | . | . | - | - | .
CNS(=O)(=O)c1cn(CC(=O)NCc2ccc(N(C)C)cc2)cc1S(=O)(=O)NC | - | - | - | - | -
Cc1cccc(NC(=O)CSc2nnc(-c3cc(C)n(-c4ccccc4)c3C)o2)c1C | ? | 25.1 | ? | - | 32.8
O=C(Nc1ccc(-c2noc(-c3cccs3)n2)cc1)c1cccnc1 | - | 26.6 | ? | - | 59.0
